The list is not random: actives were taken first. Their share in the collection is about 4.6%.
AHR act – AHR activators, primary screen, cell-based, luminescence, luciferase reporter, human; AID 2796, 2010; 320,000 compounds, 2.5% hits; Aryl hydrocarbon receptor (Homo sapiens), P35869; activation, % at 5 µM; AHR-responsive luciferase reporter cells; in the data active means activation above about 47%
Target sequence (P35869 whole entry, looked up): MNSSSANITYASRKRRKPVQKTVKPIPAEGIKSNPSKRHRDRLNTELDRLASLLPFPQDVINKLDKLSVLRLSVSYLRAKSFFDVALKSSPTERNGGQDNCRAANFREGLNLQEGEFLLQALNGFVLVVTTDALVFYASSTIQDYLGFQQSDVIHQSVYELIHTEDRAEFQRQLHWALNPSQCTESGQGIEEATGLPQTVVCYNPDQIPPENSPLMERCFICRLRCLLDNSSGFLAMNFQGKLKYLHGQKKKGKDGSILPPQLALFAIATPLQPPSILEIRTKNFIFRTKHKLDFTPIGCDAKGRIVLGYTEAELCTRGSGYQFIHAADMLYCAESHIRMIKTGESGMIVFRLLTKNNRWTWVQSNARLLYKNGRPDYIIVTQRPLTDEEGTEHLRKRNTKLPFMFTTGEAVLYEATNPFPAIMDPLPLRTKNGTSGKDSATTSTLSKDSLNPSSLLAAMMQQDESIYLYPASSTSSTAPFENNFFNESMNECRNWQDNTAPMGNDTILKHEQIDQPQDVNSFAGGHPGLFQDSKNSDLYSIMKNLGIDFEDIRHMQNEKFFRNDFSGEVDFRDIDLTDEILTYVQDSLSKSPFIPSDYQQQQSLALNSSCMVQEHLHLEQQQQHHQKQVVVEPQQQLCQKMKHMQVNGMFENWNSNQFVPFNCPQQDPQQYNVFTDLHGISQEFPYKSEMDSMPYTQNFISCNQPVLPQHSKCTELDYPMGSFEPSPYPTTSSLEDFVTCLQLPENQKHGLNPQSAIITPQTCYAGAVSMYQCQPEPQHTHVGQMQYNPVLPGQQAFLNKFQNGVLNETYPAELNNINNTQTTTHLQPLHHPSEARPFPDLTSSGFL
HSF1 inh – HSF1 inhibitors in luciferase reporter cells, primary screen, cell-based, NIH3T3, luminescence. NIH3T3-HGL HSE-luciferase, MG132-induced, luminescence 8 h; hits give low values. activity change, negative = inhibition, % at 7.5 µM (by protocol). 300,000 compounds, 0.77% hits. AID 2098, 2009;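 active means more than half of replicate wells show activity change below -50%, luminescence cut by over half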;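 further: luciferase reports HSF-1 transcriptional activity via heat shock element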
HSF1 activator – HSF-1 activators, primary screen, NIH3T3-HGL cells, MG132 stress, luminescence, single point. NIH3T3-HGL HSF-1 luciferase reporter, 8 h; 100% = twice DMSO control signal. activation, % at 9 µM. 300,000 compounds, 1.7% hits;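 active means mean replicate activation of at least 50% with a set share of replicates each reaching 50%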
GAA850 FXN act – FXN promoter activators, primary screen, cell-based, luciferase luminescence, HEK293 lucGAA850. HEK293 lucGAA850 FXN promoter luciferase reporter, 24 h; percent of 10 µM SAHA response. activation, % at 6 µM. 360,000 compounds, 0.56% hits. AID 540364, 2011;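 active means activation above the average of all compounds screened plus 3 SD, cutoff fixed separately per campaign, cut at about 7.5% in these data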
Large screens that a line does not name were inactive.

COc1ccc(S(=O)(=O)N2CCN(c3ccccc3)CC2)cc1OC	none (no result: AHR act, HSF1 inh, HSF1 activator)
O=C(O)CN1C(=O)/C(=C/c2ccccc2Br)Oc2ccccc21	HSF1 activator 70
Oc1ccc2ccccc2c1CN1CCOCC1	HSF1 activator 83
O=C(CCl)N1CCCC1c1ccc2c(c1)OCCO2 (centres undefined)	HSF1 inh -63
Cc1nc2c(-c3ccccc3)cnn2c(N)c1-c1ccccc1	HSF1 inh -87 (no result: AHR act)
COc1ccc(/C=N/NC(=O)c2cc(O)c(O)c(O)c2)cc1Cn1cc([N+](=O)[O-])cn1	none (no result: AHR act)
O=C(/C=C/c1ccncc1)c1cc(Cl)ccc1O	HSF1 activator 59.1
CCCCNC1=CC(=O)C(NCCCC)=CC1=O	none (no result: AHR act, HSF1 inh, HSF1 activator)
Cc1cc(-c2ccccc2)n2ncc(-c3ccccc3)c2n1	AHR act 57
CN(C)S(=O)(=O)c1ccc(N2CCCC2)c(C(=O)Nc2ccc(F)cc2F)c1	none
CNC(=O)c1cc2c(s1)-c1ccccc1CC2	AHR act 75
Cc1ccc(C2N(c3ccccc3)C(=S)N3CCCN23)cc1 (centres undefined)	HSF1 inh -82
O=C(CSc1nnc(-c2ccncc2)n1-c1ccccc1)Nc1ccc(C(=O)O)cc1	none
COc1ccc(N(C(C)C(=O)N/N=C/c2ccc(OCC(C)C)cc2)S(C)(=O)=O)cc1 (centres undefined)	none
CN(NC1OC(=O)c2ccccc21)c1ccc(Cl)cc1[N+](=O)[O-] (centres undefined)	none
COc1ccc(NC(=O)CC2Nc3cccc4cccc(c34)NC2=O)cc1 (centres undefined)	AHR act 57
N#Cc1ccc(CSc2nnc(NC(=O)c3ccc(=O)[nH]c3)s2)cc1	none
CC(C)=C1C2CCC1C1C(=O)N(c3nc(-c4ccccc4)c(C)s3)C(=O)C21 (centres undefined)	HSF1 activator 74
Cc1ccc(NC(=O)Cn2ccc([N+](=O)[O-])n2)cc1C	none
NC(=O)c1cc([N+](=O)[O-])ccc1NCCc1ccccc1	none (no result: AHR act)
C/C(Cc1ccccc1)=N\NC(=O)CNC(=O)Cc1ccc(Cl)cc1	HSF1 inh -53
Cc1cc(NC2CCCC2)n2nc(C)c(-c3ccccc3)c2n1	HSF1 activator 52
Cc1c(C(=O)NNC(=O)c2ccccc2O)oc2ccc(Br)cc12	AHR act 51
Nc1nonc1-n1nnc(C(=O)N/N=C/c2ccc(Br)cc2)c1CSC1=NCCS1	none
CCCn1nc(NC(=O)c2cccs2)c2cc3cc(OC)ccc3nc21	AHR act 65.7
CCOC(=O)Cc1c(C)nc2c(-c3ccccc3)cnn2c1C	AHR act 54
Brc1ccc(OCCCN2CCOCC2)cc1	none
CC(=O)Nc1sc(NC(=O)c2ccccc2)nc1-c1cccs1	none
COc1ccccc1CNC(=O)c1cnc2ccccn2c1=O	none
CC(C)CNC(=O)c1c(F)c(F)c(F)c(F)c1F	none
C#CCSc1nc(-c2ccccc2)cc(C(F)(F)F)c1C#N	AHR act 64
COc1ccc2nc(COC(=O)c3cccs3)c(C(C)=O)[n+]([O-])c2c1	HSF1 inh -54
CCCCC(=O)NNC(=O)c1c(O)c2ccccc2[nH]c1=O	none
COc1cccc2cc(C(=O)C3=C(O)C(=O)N(CCN(C)C)C3c3ccc(F)cc3)oc12 (centres undefined)	none
C/C(=N\Nc1nc(C)cc(-c2ccccc2)n1)c1ccc(C)o1	AHR act 47, HSF1 activator inconclusive
CC(=O)N1CCC2(CC1)NC(=O)N(c1ccccc1)N2	HSF1 activator 59
COc1cc(C(=O)OCc2ccc(C)cc2)cc(NC(=O)c2cccs2)c1OC	AHR act 58.4
CCNC(=S)NNC(=O)c1ccccc1OC(F)F	none
Cc1noc(C)c1CSc1nc2ccccc2[nH]1	none
O=C(O)C(Cc1ccccc1)N1C(=O)C2CCCCC2C1=O (centres undefined)	none
Cc1cc(=O)[nH]c(Nc2ccc(N(C)C)cc2)n1	AHR act 55
Cc1cc2nc(-c3ccc(SCc4ccccn4)nc3)[nH]c2cc1C	AHR act 48
CCC1CN(S(=O)(=O)c2ccc3c(c2)NC(=O)CC(=O)N3)c2cc(Cl)ccc2O1 (centres undefined)	none
CC1(C(=O)Nc2ccccc2)Cc2c(-c3cccc(C(N)=O)c3)ccnc2O1 (centres undefined)	none (no result: AHR act, HSF1 inh, HSF1 activator)
O=C(c1ccc2c(=O)n(Cc3ccccc3)c(=S)[nH]c2c1)N1CCOCC1	HSF1 inh -87
Cc1ccccc1C(=O)Nc1nnc(CC(=O)N/N=C/c2ccco2)s1	HSF1 inh -80
COc1cccc(NC(=O)CSc2nnc3ccc(-c4ccncc4)nn23)c1	HSF1 activator 58 (no result: AHR act)
CCCCn1c(N)c(N(CCC(C)C)C(=O)c2cc(CC)c(C)s2)c(=O)[nH]c1=O	none
CC1CCN(C(=O)C2Cc3ccccc3CN2S(=O)(=O)c2ccc(F)cc2)CC1 (centres undefined)	GAA850 FXN act 11
O=C(NNC(=O)c1cc(-c2cccc(Br)c2)nc2ccccc12)c1csc(N2CCOCC2)n1	none
Cc1cc2c(C)nc(Cc3ccccc3)nc2o1	AHR act 53.8
COc1cccc(C2C(C(N)=O)=C(C)Nc3nc(-c4cccc(Cl)c4)nn32)c1 (centres undefined)	HSF1 activator 99
CC1CCN(c2nc(/C=C/c3ccccc3)nc3ccccc23)CC1	AHR act 71.7
CCOC(=O)N1CCN(C(=O)Cc2ccc(-n3c(=O)[nH]c4ccccc4c3=O)cc2)CC1	none
C=CCOc1ccc(CNc2nccs2)cc1OCC	none
O=C(CSc1nc2cc(Cl)ccc2s1)Nc1cccc(S(=O)(=O)N2CCOCC2)c1	HSF1 inh -54
CCOc1cc(/C=C\[N+](=O)[O-])ccc1OCC(=O)Nc1ccccc1C	HSF1 inh -62
O=C(CSc1nc2c(c(=O)[nH]1)CCC2)Nc1ccc(F)cc1	HSF1 activator 68
Oc1nc(Nc2ccc(Cl)cc2Cl)sc1/C=C1\C=Nc2ccccc21	none
Cc1cccc(C(=O)NCC(=O)N2CC(=O)Nc3ccccc32)c1	HSF1 inh -51
Fc1ccccc1CSc1nnc(-c2ccccc2)o1	none
NC(=NC1CCCCC1)c1ccc(Cl)cc1	none
CCC(CC)C(=O)N(C)c1c(C)nc2c(OCCOc3ccccc3)cccn12	none (no result: AHR act, HSF1 inh, HSF1 activator)
Cc1cc(C)cc(-n2c(C)cc(/C=N/NC(=O)c3cccc([N+](=O)[O-])c3C)c2C)c1	none
C/C(CCC1CC(C)OC1=O)=N/Nc1nc(-c2ccccc2)cs1 (centres undefined)	AHR act 103
COc1ccc(-c2nnc(SCC#N)o2)cc1	none
Cc1nn(C)cc1C1C(C#N)=C(N)N(c2ccc(F)c([N+](=O)[O-])c2)C2=C1C(=O)CCC2 (centres undefined)	none
FC(F)(F)c1ccc(NCc2ccccn2)nc1	none
Cc1ccc(C(=O)N/N=C/c2c[nH]c3ccccc23)o1	none
COc1ccccc1C(=O)Nc1ccc(Oc2ncnc3sc(-c4ccccc4)cc23)cc1	AHR act 80
O=C(C1CCN(S(=O)(=O)N2CCOCC2)CC1)N1CCN(c2ccccc2)CC1	none

Compound activity deposited in PubChem BioAssay by several laboratories.
